# In all, about 310,000 compounds went through this assay and about 2,200 (0.71%) showed an effect of 50% or more. The effect is printed as a negative number. The full list was thinned out, with strong results kept by preference.
# Biological target: human ether-à-go-go-related gene (hERG) potassium channel (human, UniProt Q12809)
# Test: primary screen, population patch clamp on CHO cells stably expressing hERG; higher = less effect of the substance
# Description: Briefly, Chinese hamster ovary (CHO) cells stably expressing the hERG channel were dislodged from tissue culture flasks and dispensed into PPC plates. […] During the recording, background leak currents were estimated by a 100 ms step to -80 mV from an initial holding potential of -70 mV and subtracted from the subsequent current measurement. The campaign was conducted in two phases using slight differences in recording protocol. In the first phase, the initial voltage pulse used a 100 ms step to -30 mV from a holding potential of -70 mV, a 2 s conditioning step to +25 mV, and a 2 s test step to -30 mV. During the second phase of the screen, the potential during the conditioning step was raised to +45 mV. In both phases of the campaign, a secondary voltage pulse was applied using the same parameters as the second phase initial pulse. The initial and secondary pulses were applied in the absence of compound, and upon application of 1 μM and 10 μM test concentrations. Small molecule effects on hERG current density were quantified by […].
# Chain of human ether-à-go-go-related gene (hERG) potassium channel (Q12809 whole entry, looked up): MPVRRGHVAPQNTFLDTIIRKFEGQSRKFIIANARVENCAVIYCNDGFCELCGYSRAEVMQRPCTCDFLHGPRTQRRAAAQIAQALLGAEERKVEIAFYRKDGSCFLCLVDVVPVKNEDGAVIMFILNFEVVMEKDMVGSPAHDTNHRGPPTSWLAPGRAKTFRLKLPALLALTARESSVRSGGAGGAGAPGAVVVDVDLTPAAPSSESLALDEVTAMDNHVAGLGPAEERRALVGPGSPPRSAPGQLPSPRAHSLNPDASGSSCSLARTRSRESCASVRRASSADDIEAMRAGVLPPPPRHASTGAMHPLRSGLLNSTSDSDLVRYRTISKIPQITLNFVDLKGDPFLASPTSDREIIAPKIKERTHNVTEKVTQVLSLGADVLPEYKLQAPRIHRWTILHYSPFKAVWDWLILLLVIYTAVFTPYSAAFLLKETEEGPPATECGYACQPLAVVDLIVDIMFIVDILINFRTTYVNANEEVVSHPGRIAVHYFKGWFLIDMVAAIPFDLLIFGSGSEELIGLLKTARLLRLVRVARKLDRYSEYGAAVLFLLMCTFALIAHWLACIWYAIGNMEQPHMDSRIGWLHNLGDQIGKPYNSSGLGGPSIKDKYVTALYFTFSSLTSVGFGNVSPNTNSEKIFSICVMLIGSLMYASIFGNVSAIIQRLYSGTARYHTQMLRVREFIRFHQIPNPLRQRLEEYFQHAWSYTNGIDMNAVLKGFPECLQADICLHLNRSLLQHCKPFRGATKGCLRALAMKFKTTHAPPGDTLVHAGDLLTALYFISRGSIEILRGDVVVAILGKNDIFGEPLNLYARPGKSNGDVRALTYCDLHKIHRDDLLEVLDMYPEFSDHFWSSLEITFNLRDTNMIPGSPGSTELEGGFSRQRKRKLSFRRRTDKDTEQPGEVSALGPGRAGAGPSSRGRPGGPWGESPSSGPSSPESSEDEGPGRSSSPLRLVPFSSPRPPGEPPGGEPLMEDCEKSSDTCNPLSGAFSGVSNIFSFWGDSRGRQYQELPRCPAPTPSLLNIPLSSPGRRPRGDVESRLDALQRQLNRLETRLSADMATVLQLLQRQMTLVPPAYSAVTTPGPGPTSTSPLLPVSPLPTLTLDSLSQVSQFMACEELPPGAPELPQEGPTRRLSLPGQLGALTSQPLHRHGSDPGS
row,Structure (SMILES),"hERG current change (%, negative = inhibition) at 1uM"
1,N=C1/C(=C/c2ccc(OCc3ccccc3F)cc2)C(=O)N=C2SC(CC(=O)N3CCOCC3)=NN12,12.2%
2,Cn1c(SCCCC(=O)c2ccc(Br)cc2)nnc1-c1ccncc1,-51.1%
3,CCn1c(N2CCN(C(=O)/C=C/c3ccccc3)CC2)nc2ccccc21,-77.4%
4,COC(=O)c1[nH]c2ccc(Br)cc2c1NC(=O)CN1CCN(C2CCCCC2)CC1,-85.1%
5,O=C(CCc1ccccc1)Nc1ccnn1C1CCN(C/C=C/c2ccccc2)CC1,-24.2%
6,Cc1ccc(C)c(NC(=S)NCCSc2ccc(Cl)cc2)c1,11.9%
7,CN(c1ccc(O)cc1)c1nc(O)c(C2=c3ccccc3=NC2=O)s1,8.57%
8,CNC(=O)c1ccc(NC(=O)c2cc(S(=O)(=O)N3CCOCC3)ccc2N2CCCC2)cc1,13.5%
9,Cc1ccc(C(=O)CSc2nnc(COc3ccc(C#N)cc3)n2-c2ccccc2)cc1,11.8%
10,Cc1cc(=O)[nH]c(N/N=C/c2cccc([N+](=O)[O-])c2)n1,9.49%
11,CCOC(=O)CN1CCC(c2cc(-c3ccc(Cl)cc3)n[nH]2)CC1,22.3%
12,Fc1ccccc1NC(=S)N1CCN(C/C=C/c2ccccc2)CC1,7.89%
13,O=C(O)C(=O)O.c1ccc(COc2ccc(OCCCN3CCCCC3)cc2)cc1,-57.7%
14,COc1cccc(N2CCN(S(=O)(=O)c3ccc(-c4coc(C)n4)cc3)CC2)c1,11.7%
15,O=C(CNC(=O)/C(=C\c1ccc(F)cc1)NC(=O)c1ccccc1)OCc1ccccc1,-69%
16,CN(C)C1=NC[C@H](Cc2ccccc2)N1CCCC1CCCCC1,-29.5%
17,CC(OC(=O)c1cccs1)C(=O)NC1CC1 (stereo not drawn),7.03%
18,COc1ccc(-n2c(SCC(=O)NCc3cccs3)nc3[nH]ncc3c2=O)cc1,-7.44%
19,CCc1ccc(CN2CCC(n3nccc3NC(=O)c3cccc(F)c3)CC2)cc1,-78.3%
20,N#Cc1ccc(NC(=O)c2cc(S(=O)(=O)N3CCOCC3)ccc2N2CCCC2)cc1,-58.9%
21,Cc1cccc(C)c1NC(=O)NC1(C(=O)NCc2ccncc2)CCCCC1,12.6%
22,O=C(O)c1ccc(NS(=O)(=O)c2cc(Cl)ccc2Cl)cc1O,4.19%
23,Fc1ccc(NC(=S)Nc2ccc(F)c(Cl)c2)cc1Cl,7.52%
24,CCOc1ccc(-c2cc(C)[n+](CCN(CC)CC)c(-c3ccc(OCC)cc3)c2)cc1.[O-][Cl+3]([O-])([O-])[O-],-19.3%
25,BrCC1C[n+]2c(SCc3ccccc3)nc3sc4c(c3c2O1)CCCC4.[Br-] (stereo not drawn),10.3%
26,CCOC(=O)c1c(C)[nH]c(C(=O)C(C)OC(=O)c2ccc(NC(=O)CC#N)cc2)c1C (stereo not drawn),17.5%
27,Cc1ccccc1NC(=O)CN1CCN(C(=O)c2ccco2)CC1,5.5%
